“And” between values parts separate entries of the source, which are not always exact repeats. Equal entries are not always repeated. This is part of a sample that, as a whole, favours compounds with a hit. Of some 79,000 tested, about 15% had one in any assay. Some compounds were tested as several samples or in several runs, with calls that do not always agree. The source made the active and inactive calls. Rule as the data show it: active = growth inhibition above about 70%; inactive = the rest.
test: NCI Yeast Anticancer Drug Screen. Data for the mec2-1 strain (AID 157); conditions: S. cerevisiae mec2-1 strain, at 5.0 µM (retest, dose inferred, filed as 0.5), stronger effect = higher value
In short: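 Test agents were screened against the mec2-1 yeast strain, with defined DNA repair or cell cycle alteration. Growth was scored as inhibition against vehicle-only controls.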

SMILES	growth inhibition
COC(COC(N)=O)C1=C(N2CC2)C(=O)C(C)=C(N2CC2)C1=O (stereo not drawn)	39% (inactive)
Cc1nc(Cl)c(CBr)c(Cl)n1	44% (inactive)
C[n+]1[se]nc2cc(C(=O)c3ccccc3)ccc21 (tested in a mixture with another compound)	99% (active)
O=C(O)c1ccccc1.[Ag]	95% (active) and 60% (inactive)
CC(=O)[O-].O=C([CH-]C(=O)c1ccccc1)c1ccccc1.O=C([CH-]C(=O)c1ccccc1)c1ccccc1.[Sm+3]	42% (inactive)
CC(C)(Br)C(=O)C(Br)Br	100% (active)
COC1(OC)C(Cl)=C(Cl)C(Cl)=C1Cl	-2% (inactive)
C=C[C@H]1CN2CC[C@H]1C[C@@H]2[C@@H](O)c1ccnc2ccccc12	8% (inactive)
[C-]#[O+].[C-]#[O+].[Ir].[O-]c1ccc2ccccc2c1N=Nc1ccccc1	-11% (inactive)
O=C(Nc1ccccc1)OC(C[N+](=O)[O-])C(Cl)(Cl)Cl (stereo not drawn)	10% (inactive)
[Pt].c1ccc(P(CCP(c2ccccc2)c2ccccc2)CCP(c2ccccc2)c2ccccc2)cc1	-3% (inactive)
CC12CCC(C1)C(C)(C)C2OC(=O)c1ccccc1N (stereo not drawn)	-26% (inactive)
CC(=O)[O][Hg][c]1cc2c(cc1O)Cc1cc([N+](=O)[O-])ccc1-2	99% (active)
OC1(c2ccccc2)CC2CCC(C1)N2CCCC(O)(c1ccccc1)c1ccccc1 (stereo not drawn)	-10% (inactive)
ClC1=C(Cl)C(Cl)(Cl)SS1	100% (active)
COC(=O)C(F)C(Br)C(=O)OC (stereo not drawn)	93% (active)
c1ccc2c(NCCCCCCNc3c4ccccc4nc4ccccc34)c3ccccc3nc2c1	43% (inactive)
c1ccc2c(NCCCCCCCCNc3c4ccccc4nc4ccccc34)c3ccccc3nc2c1	89% (active)
CN(Cc1ccccc1)CC(O)c1ccc(Cl)cc1 (stereo not drawn)	-1% (inactive)

SMILES	growth inhibition
Br[C](Br)(Br)[Hg][c]1ccccc1	100% (active)
Cc1cc(N=Nc2ccccc2C)ccc1N	46% (inactive) and 23% (inactive)
C/C(=N\N=C(/[Se])N1CC2CCC(CC2)C1)c1ccccn1	40% (inactive)
CCCCCCCCCC[Se]C#N	30% (inactive)
CNCC(O)c1ccc(O)c(O)c1.[Pt].c1ccc([PH+](c2ccccc2)c2ccccc2)cc1.c1ccc([PH+](c2ccccc2)c2ccccc2)cc1	-8% (inactive)
CCN(CC)CC.CCOc1ccc(NC(=O)N=C=[N-])cc1.[CH-]1CCCCC1.[CH-]1CCCCC1.[CH-]1CCCCC1.[Cl-].[Sn+4]	100% (active)
Cc1cc(N(C)C)c2ccccc2[n+]1CCCCCCCCCC[n+]1c(C)cc(N(C)C)c2ccccc21	98% (active)
CCC[CH2][Sn]1([CH2]CCC)[O]CC(CN2CCCC2)[O]1 (stereo not drawn)	28% (inactive)
N#Cc1ccc([Se]c2ccccc2)cc1	95% (active)
O=c1ssc(Cl)c1Cl	96% (active)
Cc1ccc(P(c2ccc(C)cc2)c2ccc(C)cc2)cc1	58% (inactive)
O=C(O)c1ccccc1[Se][Se]c1ccccc1C(=O)O	26% (inactive)
CC1CC(C)CC(C)C(O)/C(C#N)=C/C=C/CC(C2CCCC2C(=O)O)OC(=O)CC(O)C(C)C1 (stereo not drawn)	99% (active)
CCC[CH2][Pb]([Cl])([CH2]CCC)[CH2]CCC	100% (active)
CNC(Cc1ccccc1)c1ccc(OC)c(OC)c1 (stereo not drawn)	79% (active)
CC1C(=O)OCC1(C)O (stereo not drawn)	1% (inactive)
O=C(Nc1ccccc1)c1cc([N+](=O)[O-])ccc1O	0% (inactive)
N=P(c1ccccc1)(c1ccccc1)c1ccccc1 (tested in a mixture with another compound)	6% (inactive)

same assay, conditions: S. cerevisiae mec2-1 strain, at 11.0 µM, stronger effect = higher value

SMILES	growth inhibition
O=C(O)c1ccccc1.[Ag]	99% (active)
CC(=O)[O-].O=C([CH-]C(=O)c1ccccc1)c1ccccc1.O=C([CH-]C(=O)c1ccccc1)c1ccccc1.[Sm+3]	47% (inactive)
C=C[C@H]1CN2CC[C@H]1C[C@@H]2[C@@H](O)c1ccnc2ccccc12	4% (inactive)
[Pt].c1ccc(P(CCP(c2ccccc2)c2ccccc2)CCP(c2ccccc2)c2ccccc2)cc1	6% (inactive)
CC12CCC(C1)C(C)(C)C2OC(=O)c1ccccc1N (stereo not drawn)	-6% (inactive)
OC1(c2ccccc2)CC2CCC(C1)N2CCCC(O)(c1ccccc1)c1ccccc1 (stereo not drawn)	4% (inactive)
COC(=O)C(F)C(Br)C(=O)OC (stereo not drawn)	95% (active)
CCCCCCCCCC[Se]C#N	6% (inactive)
CNCC(O)c1ccc(O)c(O)c1.[Pt].c1ccc([PH+](c2ccccc2)c2ccccc2)cc1.c1ccc([PH+](c2ccccc2)c2ccccc2)cc1	4% (inactive)
Cc1ccc(P(c2ccc(C)cc2)c2ccc(C)cc2)cc1	2% (inactive)
CC1CC(C)CC(C)C(O)/C(C#N)=C/C=C/CC(C2CCCC2C(=O)O)OC(=O)CC(O)C(C)C1 (stereo not drawn)	98% (active)

Source: PubChem BioAssay (NCI)
